# Assay results published in article PMC7862700, “An all-to-all approach to the identification of sequence-specific readers for epigenetic DNA modifications on cytosine”.
# Key:
# Experiment in all cases: DAPPL (digital affinity profiling via proximity ligation, sequencing); 10 mM Tris-HCl pH 7.5, 50 mM NaCl, 1 mM DTT, 4% glycerol, room temperature, 30 min; GST-TFs on glutathione beads, 16-mer random dsDNA library, 0.1% formaldehyde crosslink after washing; high values mean tight binding
# [1] = biological target: T1, FLI1 (Homo sapiens, UniProt Q01543 1-452); details: protein: recombinant; tags: N-terminal GST; dsDNA, one strand shown
# T1 sequence: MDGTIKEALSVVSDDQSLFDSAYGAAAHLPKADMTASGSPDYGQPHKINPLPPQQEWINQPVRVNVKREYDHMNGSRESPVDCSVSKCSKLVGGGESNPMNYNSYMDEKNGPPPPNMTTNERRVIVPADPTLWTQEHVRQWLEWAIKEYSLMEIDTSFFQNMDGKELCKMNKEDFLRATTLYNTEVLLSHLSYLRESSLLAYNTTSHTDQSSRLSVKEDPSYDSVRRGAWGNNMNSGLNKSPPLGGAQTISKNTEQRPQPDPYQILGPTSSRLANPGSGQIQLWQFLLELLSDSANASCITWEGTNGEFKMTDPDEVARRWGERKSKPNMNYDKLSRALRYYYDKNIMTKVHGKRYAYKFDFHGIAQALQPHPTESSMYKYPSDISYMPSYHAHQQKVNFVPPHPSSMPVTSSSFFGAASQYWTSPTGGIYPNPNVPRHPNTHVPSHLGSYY
# In short: (§1)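 Pools of DNA-barcoded human transcription factors, expressed in yeast as GST fusions on glutathione beads and combined with a tag-only sample, were incubated with 200 nmole of a 16-mer random double-stranded DNA library. Incubation took 30 min at room temperature in Tris/NaCl/DTT/glycerol buffer and was followed by washing, 0.1% formaldehyde crosslinking, proximity ligation (BsaI/T4 ligase, 1 h, 37 °C), PCR amplification and sequencing on an Illumina NextSeq500. Binding signal is the ratio of a hexamer's read frequency for a factor to its frequency for the tag-only sample.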
# [2] = biological target: T2, ELK1 (Homo sapiens, UniProt P19419 1-428); details: protein: recombinant; tags: N-terminal GST; dsDNA, one strand shown
# T2 sequence: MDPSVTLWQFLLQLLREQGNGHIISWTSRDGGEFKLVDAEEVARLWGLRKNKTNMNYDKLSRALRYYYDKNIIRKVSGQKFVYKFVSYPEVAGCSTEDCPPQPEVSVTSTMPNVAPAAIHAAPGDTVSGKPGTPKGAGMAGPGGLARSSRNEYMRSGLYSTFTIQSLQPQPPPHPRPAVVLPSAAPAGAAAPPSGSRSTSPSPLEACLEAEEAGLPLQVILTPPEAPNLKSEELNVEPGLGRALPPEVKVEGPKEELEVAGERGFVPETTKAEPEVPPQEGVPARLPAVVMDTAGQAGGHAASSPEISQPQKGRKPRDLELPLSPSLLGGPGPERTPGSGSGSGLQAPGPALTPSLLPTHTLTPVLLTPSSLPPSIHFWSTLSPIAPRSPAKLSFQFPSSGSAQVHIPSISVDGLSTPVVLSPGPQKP
# In short: as §1
# [3] = biological target: T3, GABPA (Homo sapiens, UniProt Q06546 1-454); details: protein: recombinant; tags: N-terminal GST; dsDNA, one strand shown
# T3 sequence: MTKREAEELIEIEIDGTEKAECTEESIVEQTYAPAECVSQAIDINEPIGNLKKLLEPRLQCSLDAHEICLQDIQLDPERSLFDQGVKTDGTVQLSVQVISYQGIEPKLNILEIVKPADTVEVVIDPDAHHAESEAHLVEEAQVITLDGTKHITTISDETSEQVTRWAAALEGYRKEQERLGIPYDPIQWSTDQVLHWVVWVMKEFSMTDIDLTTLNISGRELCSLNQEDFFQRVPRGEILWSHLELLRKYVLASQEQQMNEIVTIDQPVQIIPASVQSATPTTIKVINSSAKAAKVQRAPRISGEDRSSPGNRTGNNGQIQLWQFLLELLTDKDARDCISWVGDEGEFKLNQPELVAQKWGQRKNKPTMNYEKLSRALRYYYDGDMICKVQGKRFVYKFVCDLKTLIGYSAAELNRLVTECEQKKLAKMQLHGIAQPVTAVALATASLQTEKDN
# In short: as §1
# [4] = biological target: T4, ERG (Homo sapiens, UniProt P11308 1-479); details: protein: recombinant; tags: N-terminal GST; dsDNA, one strand shown
# T4 sequence: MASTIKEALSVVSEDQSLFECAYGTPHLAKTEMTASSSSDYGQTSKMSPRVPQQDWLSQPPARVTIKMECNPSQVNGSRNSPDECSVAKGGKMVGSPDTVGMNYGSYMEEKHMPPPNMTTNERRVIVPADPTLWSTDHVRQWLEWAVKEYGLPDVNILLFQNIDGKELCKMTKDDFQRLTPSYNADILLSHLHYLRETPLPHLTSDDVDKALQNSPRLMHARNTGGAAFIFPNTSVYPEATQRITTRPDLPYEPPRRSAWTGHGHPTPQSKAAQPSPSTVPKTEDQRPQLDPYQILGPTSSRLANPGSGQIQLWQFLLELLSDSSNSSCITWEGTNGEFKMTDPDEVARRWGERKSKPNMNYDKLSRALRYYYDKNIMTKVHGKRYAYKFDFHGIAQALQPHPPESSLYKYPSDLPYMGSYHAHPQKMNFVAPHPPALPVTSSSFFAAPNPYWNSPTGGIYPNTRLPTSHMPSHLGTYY
# In short: as §1
# [5] = biological target: ELF1 (Homo sapiens, UniProt P32519 1-619); details: protein: recombinant; tags: N-terminal GST; dsDNA, one strand shown
# Sequence of ELF1 (P32519 whole entry): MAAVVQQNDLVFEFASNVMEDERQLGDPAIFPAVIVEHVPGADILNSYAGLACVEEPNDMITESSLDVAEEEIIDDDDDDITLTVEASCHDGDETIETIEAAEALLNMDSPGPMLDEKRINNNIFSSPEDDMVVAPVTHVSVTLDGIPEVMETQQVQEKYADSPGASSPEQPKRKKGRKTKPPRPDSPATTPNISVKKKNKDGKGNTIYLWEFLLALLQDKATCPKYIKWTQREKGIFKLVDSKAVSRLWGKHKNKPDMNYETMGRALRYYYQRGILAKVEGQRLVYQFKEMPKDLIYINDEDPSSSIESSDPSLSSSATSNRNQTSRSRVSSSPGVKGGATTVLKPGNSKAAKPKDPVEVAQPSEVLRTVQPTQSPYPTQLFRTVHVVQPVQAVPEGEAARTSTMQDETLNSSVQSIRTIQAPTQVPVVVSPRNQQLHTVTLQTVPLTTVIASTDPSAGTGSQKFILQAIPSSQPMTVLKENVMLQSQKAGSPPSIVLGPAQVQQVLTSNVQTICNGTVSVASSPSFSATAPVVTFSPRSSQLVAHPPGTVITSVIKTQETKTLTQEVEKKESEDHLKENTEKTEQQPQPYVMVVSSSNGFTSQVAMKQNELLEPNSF
# In short: as §1
# [6] = biological target: T5, EHF (Homo sapiens, UniProt Q9NZC4 1-300); details: protein: recombinant; tags: N-terminal GST; dsDNA, one strand shown
# T5 sequence: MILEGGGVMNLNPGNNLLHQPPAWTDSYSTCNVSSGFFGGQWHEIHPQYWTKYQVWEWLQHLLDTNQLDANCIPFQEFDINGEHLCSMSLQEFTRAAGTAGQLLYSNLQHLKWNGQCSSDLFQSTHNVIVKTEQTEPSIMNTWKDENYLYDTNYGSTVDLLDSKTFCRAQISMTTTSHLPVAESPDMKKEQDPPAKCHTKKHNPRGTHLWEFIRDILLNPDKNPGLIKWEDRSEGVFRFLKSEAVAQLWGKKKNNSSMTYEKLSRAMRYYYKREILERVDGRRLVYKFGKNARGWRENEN
# In short: as §1
# [7] = biological target: SPI1 (Homo sapiens, UniProt P17947 1-270); details: protein: recombinant; tags: N-terminal GST; dsDNA, one strand shown
# In short: as §1
# [8] = biological target: SPIB (Homo sapiens, UniProt Q01892 1-262); details: protein: recombinant; tags: N-terminal GST; dsDNA, one strand shown
# Sequence of SPIB (Q01892 whole entry): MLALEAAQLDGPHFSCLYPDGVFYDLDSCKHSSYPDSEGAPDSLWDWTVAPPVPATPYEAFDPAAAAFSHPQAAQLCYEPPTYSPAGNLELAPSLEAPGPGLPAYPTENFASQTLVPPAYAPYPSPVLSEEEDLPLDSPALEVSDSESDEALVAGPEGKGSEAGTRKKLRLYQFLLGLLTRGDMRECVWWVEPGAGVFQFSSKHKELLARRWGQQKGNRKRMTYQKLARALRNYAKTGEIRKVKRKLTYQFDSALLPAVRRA
# In short: as §1
# [9] = biological target: T6, ELK3 (Homo sapiens, UniProt P41970 1-407); details: protein: recombinant; tags: N-terminal GST; dsDNA, one strand shown
# T6 sequence: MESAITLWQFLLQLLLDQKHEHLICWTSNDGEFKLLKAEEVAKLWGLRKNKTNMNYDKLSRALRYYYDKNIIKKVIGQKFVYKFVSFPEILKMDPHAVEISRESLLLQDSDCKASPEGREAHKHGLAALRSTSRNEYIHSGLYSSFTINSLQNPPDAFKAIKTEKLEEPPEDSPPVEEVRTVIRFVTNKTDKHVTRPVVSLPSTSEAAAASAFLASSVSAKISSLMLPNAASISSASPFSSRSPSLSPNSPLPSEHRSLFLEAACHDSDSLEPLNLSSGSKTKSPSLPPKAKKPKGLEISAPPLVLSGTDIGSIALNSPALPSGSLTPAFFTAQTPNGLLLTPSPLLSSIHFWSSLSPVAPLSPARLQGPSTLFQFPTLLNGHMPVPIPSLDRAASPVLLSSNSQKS
# In short: as §1
# [10] = biological target: T7, FEV (Homo sapiens, UniProt Q99581 1-238); details: protein: recombinant; tags: N-terminal GST; dsDNA, one strand shown
# T7 sequence: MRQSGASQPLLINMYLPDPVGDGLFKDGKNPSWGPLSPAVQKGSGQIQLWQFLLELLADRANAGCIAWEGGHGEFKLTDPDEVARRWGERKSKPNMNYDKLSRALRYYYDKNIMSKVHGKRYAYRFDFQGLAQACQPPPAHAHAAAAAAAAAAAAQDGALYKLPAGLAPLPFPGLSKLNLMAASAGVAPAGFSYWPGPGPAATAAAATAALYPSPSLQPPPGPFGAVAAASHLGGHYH
# In short: as §1
# [11] = biological target: ETV5 (Homo sapiens, UniProt P41161 1-510); details: protein: recombinant; tags: N-terminal GST; dsDNA, one strand shown
# Sequence of ETV5 (P41161 whole entry): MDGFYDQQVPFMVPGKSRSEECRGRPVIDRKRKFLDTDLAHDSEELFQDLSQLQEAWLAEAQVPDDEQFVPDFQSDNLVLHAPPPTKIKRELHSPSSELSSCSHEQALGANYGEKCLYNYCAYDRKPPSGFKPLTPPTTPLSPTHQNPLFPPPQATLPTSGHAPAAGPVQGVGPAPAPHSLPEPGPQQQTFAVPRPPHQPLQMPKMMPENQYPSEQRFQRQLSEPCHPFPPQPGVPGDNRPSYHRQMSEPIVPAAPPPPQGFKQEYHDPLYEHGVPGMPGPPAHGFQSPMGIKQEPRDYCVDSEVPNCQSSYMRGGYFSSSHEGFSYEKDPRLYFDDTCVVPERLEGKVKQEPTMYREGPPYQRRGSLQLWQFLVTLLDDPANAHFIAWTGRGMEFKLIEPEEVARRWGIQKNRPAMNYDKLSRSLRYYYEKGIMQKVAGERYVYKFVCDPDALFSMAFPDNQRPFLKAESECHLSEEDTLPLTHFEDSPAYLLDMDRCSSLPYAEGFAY
# In short: as §1
# [12] = biological target: HSF1 (Homo sapiens, UniProt Q00613 1-529); details: protein: recombinant; tags: N-terminal GST; chain copies: 3; dsDNA, one strand shown
# Sequence of HSF1 (Q00613 whole entry): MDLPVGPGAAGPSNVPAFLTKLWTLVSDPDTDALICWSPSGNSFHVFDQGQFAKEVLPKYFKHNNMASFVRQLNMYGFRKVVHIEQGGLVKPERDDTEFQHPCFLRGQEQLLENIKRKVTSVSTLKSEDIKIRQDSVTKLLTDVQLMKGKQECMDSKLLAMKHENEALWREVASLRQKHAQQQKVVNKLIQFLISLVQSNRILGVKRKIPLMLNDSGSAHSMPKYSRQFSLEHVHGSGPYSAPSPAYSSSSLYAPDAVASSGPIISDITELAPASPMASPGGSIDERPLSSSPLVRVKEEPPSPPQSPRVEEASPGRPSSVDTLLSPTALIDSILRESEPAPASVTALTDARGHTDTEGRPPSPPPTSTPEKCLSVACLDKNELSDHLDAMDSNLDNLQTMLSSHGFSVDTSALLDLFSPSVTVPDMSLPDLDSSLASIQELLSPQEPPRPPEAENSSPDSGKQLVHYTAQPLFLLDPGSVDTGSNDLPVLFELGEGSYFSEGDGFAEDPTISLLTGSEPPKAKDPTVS
# In short: as §1
# [13] = biological target: T8, SPIC (Homo sapiens, UniProt Q8N5J4 1-248); details: protein: recombinant; tags: N-terminal GST; dsDNA, one strand shown
# T8 sequence: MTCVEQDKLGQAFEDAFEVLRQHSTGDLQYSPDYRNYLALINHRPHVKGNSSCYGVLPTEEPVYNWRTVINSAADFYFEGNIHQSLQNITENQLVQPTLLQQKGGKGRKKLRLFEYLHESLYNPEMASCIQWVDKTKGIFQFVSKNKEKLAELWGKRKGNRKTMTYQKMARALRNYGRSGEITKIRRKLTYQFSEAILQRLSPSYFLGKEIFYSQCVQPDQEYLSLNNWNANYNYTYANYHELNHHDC
# In short: as §1
# [14] = biological target: ELF4 (Homo sapiens, UniProt Q99607 1-663); details: protein: recombinant; tags: N-terminal GST; dsDNA, one strand shown
# Sequence of ELF4 (Q99607 whole entry): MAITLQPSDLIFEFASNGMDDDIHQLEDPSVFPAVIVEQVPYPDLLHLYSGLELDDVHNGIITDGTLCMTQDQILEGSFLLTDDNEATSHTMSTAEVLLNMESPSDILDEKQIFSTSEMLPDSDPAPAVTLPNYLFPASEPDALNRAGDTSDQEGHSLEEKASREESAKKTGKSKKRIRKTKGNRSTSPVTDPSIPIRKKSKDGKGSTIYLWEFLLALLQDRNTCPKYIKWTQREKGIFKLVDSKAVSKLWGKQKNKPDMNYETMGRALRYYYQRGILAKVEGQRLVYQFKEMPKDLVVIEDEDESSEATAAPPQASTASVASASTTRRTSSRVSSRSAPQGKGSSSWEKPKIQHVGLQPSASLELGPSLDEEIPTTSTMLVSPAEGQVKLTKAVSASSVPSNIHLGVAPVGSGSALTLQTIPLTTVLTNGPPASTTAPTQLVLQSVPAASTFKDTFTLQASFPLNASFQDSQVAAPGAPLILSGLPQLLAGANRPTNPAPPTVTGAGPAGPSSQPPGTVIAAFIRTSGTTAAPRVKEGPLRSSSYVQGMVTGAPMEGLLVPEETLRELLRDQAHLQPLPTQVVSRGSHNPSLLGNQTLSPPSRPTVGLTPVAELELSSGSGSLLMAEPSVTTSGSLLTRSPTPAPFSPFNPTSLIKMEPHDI
# In short: as §1
# [15] = biological target: T9, ELK4 (Homo sapiens, UniProt P28324-2 1-405); details: protein: recombinant; tags: N-terminal GST; dsDNA, one strand shown
# T9 sequence: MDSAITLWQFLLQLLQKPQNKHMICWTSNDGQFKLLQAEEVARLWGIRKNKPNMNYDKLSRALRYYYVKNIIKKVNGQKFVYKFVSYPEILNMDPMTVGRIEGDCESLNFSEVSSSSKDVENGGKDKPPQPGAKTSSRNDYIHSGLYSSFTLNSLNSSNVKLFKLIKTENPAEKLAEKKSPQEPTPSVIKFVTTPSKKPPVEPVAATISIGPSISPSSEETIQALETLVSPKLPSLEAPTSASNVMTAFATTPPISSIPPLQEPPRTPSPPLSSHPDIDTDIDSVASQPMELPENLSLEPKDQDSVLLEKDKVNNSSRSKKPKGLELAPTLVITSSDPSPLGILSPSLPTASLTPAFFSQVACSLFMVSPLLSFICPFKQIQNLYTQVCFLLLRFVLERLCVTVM
# In short: as §1
# [16] = biological target: T10, ETV2 (Homo sapiens, UniProt O00321 1-342); details: protein: recombinant; tags: N-terminal GST; dsDNA, one strand shown
# T10 sequence: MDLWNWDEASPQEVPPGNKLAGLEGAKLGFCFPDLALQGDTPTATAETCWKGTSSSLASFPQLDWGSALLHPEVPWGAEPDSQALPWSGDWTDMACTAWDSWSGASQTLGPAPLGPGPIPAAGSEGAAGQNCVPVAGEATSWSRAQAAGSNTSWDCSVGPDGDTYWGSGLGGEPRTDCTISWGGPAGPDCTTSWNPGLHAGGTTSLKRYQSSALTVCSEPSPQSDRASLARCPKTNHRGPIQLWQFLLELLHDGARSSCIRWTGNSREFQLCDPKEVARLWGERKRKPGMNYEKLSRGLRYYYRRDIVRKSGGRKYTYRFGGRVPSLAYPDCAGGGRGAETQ
# In short: as §1
# [17] = biological target: T11, ELF3 (Homo sapiens, UniProt P78545 1-371); details: protein: recombinant; tags: N-terminal GST; dsDNA, one strand shown
# T11 sequence: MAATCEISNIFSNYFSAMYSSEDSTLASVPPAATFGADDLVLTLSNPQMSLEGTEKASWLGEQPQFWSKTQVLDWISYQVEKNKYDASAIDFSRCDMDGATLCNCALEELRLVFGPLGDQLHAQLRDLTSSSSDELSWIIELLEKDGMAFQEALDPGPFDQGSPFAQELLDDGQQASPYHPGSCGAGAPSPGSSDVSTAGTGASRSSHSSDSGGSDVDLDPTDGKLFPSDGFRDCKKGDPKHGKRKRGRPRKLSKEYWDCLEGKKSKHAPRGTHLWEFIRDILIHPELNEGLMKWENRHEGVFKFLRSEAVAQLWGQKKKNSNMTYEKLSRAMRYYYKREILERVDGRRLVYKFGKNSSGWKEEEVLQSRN
# In short: as §1
# [18] = biological target: CRX (Homo sapiens, UniProt O43186 1-299); details: protein: recombinant; tags: N-terminal GST; dsDNA, one strand shown
# Sequence of CRX (O43186 whole entry): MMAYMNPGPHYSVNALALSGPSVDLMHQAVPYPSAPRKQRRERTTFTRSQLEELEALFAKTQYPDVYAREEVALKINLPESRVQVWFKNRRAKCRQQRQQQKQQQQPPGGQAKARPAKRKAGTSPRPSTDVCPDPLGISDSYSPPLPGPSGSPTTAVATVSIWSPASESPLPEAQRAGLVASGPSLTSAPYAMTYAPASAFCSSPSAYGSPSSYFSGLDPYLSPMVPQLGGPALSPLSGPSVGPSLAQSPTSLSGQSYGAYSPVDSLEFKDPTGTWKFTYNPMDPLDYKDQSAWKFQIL
# In short: as §1
# [19] = biological target: ETV1 (Homo sapiens, UniProt P50549 1-477); details: protein: recombinant; tags: N-terminal GST; dsDNA, one strand shown
# Sequence of ETV1 (P50549 whole entry): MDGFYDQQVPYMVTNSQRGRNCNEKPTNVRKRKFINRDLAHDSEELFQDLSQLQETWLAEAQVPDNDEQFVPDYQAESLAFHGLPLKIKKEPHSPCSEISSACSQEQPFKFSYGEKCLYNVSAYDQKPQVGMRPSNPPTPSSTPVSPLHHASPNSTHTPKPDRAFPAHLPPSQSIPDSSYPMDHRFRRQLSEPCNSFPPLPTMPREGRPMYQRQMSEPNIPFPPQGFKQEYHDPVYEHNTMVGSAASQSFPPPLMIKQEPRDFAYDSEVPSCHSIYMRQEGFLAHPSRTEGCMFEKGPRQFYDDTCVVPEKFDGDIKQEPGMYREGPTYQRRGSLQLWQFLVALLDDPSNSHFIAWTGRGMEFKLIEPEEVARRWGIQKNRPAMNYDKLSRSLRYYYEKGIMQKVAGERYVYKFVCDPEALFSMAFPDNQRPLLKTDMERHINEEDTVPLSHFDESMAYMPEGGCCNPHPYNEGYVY
# In short: as §1
sequence,measurement,setting,value
ATATAT,binding signal,[1],"1.47 fold enrichment (6-mer frequency, TF over GST control)"
same,binding signal,[2],"1.38 fold enrichment (6-mer frequency, TF over GST control)"
same,binding signal,[3],"1.44 fold enrichment (6-mer frequency, TF over GST control)"
same,binding signal,[4],"1.38 fold enrichment (6-mer frequency, TF over GST control)"
same,binding signal,[5],"1.47 fold enrichment (6-mer frequency, TF over GST control)"
same,binding signal,[6],"1.4 fold enrichment (6-mer frequency, TF over GST control)"
same,binding signal,[7],"1.37 fold enrichment (6-mer frequency, TF over GST control)"
same,binding signal,[8],"1.42 fold enrichment (6-mer frequency, TF over GST control)"
same,binding signal,[9],"1.4 fold enrichment (6-mer frequency, TF over GST control)"
same,binding signal,[10],"1.41 fold enrichment (6-mer frequency, TF over GST control)"
same,binding signal,[11],"1.42 fold enrichment (6-mer frequency, TF over GST control)"
same,binding signal,[12],"1.31 fold enrichment (6-mer frequency, TF over GST control)"
same,binding signal,[13],"1.51 fold enrichment (6-mer frequency, TF over GST control)"
same,binding signal,[14],"1.38 fold enrichment (6-mer frequency, TF over GST control)"
same,binding signal,[15],"1.55 fold enrichment (6-mer frequency, TF over GST control)"
same,binding signal,[16],"1.31 fold enrichment (6-mer frequency, TF over GST control)"
same,binding signal,[17],"1.64 fold enrichment (6-mer frequency, TF over GST control)"
same,binding signal,[18],"1.46 fold enrichment (6-mer frequency, TF over GST control)"
same,binding signal,[19],"1.33 fold enrichment (6-mer frequency, TF over GST control)"
